Results on 40 compounds are retold here after PubChem BioAssay.

SMILES strings stand for the structures.

The first assay can be described thus: NFkB reporter suppression in cystic fibrosis bronchial cells – cell-based, uHTS hits, panel, cytotoxicity readout, dose response (AID 624344). Particulars: CF bronchial epithelial cells, PAF-induced NFkB reporter inhibition, with PAF, run 1; at 79 µM (top of the series) unless noted.
As for `CCOC(=O)C1=C(CC)Nc2ccccc2N=C1NC(=O)Nc1ccc(Cl)c(Cl)c1`, the inhibition was determined as 113%.

Turning to `CCN1CCN(Cc2ccc(NC(=O)c3ccc(C)c(NC(=O)c4cc(-c5ccc(Br)cc5)n[nH]4)c3)cc2C(F)(F)F)CC1`, the inhibition was determined as 102%.

Turning to `C=C1C(=O)[C@]23C[C@H]1CC[C@H]2[C@]1(C)[C@@H](OC(C)=O)CC[C@@](C)(C(=O)O)[C@H]1C[C@@H]3O`, the inhibition turned out to be 97.6%.

With `COc1ccc(-c2cc(-c3nc4ccccn4c3NCc3ccccc3)ccc2OC)cc1`, the inhibition turned out to be 105%.

Turning to `CCOC(=O)C1=C(C)Nc2ccccc2N=C1NC(=O)c1oc2ccccc2c1COC`, the inhibition is 90.5%.

As for `CC(=C/c1ccccc1)/C=N/n1c(-c2ccncc2)n[nH]c1=S`, the inhibition is 110%.

As for `C[C@@H]1CN([C@H](C)CO)C(=O)c2cc(NC(=O)Nc3ccc(C(F)(F)F)cc3)ccc2O[C@H]1CN(C)S(=O)(=O)c1ccccc1`, the inhibition was 92%.

`COc1ccc2ncn(-c3ccccc3)c2c1`: the inhibition amounted to 104%.

`N=C1N(c2ccccc2)C(=S)C(=Nc2ccccc2)N1c1ccccc1`: the inhibition turned out to be 114%.

As to `COc1ccc(-c2cn[nH]c2-c2ccc(OCc3ccccc3)cc2O)cc1`, the inhibition stood at 99.8%.

In the case of `O=C1Cc2c([nH]c3ccc(Br)cc23)-c2ccccc2N1`, the inhibition stood at 94.6%.

On to `O=c1cc(-c2ccccc2Cl)oc2c([N+](=O)[O-])c(O)cc(O)c12`, for which the inhibition turned out to be 101%.

For `O=C(NNc1ccccc1Br)C(O)(c1cccc(C(F)(F)F)c1)c1cccc(C(F)(F)F)c1`, the inhibition was 103%.

Take `COc1ccc(-n2c(C)cc3cc(OC(C)=O)ccc32)cc1`: the inhibition was 86.5%.

Take `Cc1cccc(N(Cc2cc(=O)[nH]c3ccccc23)C(=O)CCl)c1`: the inhibition was determined as 95.1%.

For `Cc1ccc(NS(=O)(=O)c2ccc(-c3cnc(C4CC4)o3)cc2)c(C)c1`, the inhibition amounted to 104%.

Regarding `O=C(Nc1cccc(Cl)c1)Nc1cc(S(=O)(=O)N2CCCCC2)ccc1Cl`, the inhibition was 117%.

For the compound `COc1ccc(-c2csc(/C(C#N)=C\c3ccc(O)c([N+](=O)[O-])c3)n2)cc1OC`, the inhibition was found to be 97.7%.

Consider `COc1ccc(OC)c(N(CCN2C(=O)c3ccccc3C2=O)C(=O)CCl)c1`, for which the inhibition is 106%.

As to `Cc1cccc(NC(=O)c2nc[nH]c2C(=O)NCCCNC(=O)c2[nH]cnc2C(=O)Nc2cccc(C)c2)c1`, the inhibition is 97.6%.

Take `COc1cc2c(Cc3ccccc3)cncc2cc1O`: the inhibition was 107%.

`Cc1cc(C)c(O)c(CN(C)Cc2cc(Cl)cc(Cl)c2O)c1`: the inhibition is 109%.

With `O=C(c1ccc(O)c(Br)c1)c1cc(Br)ccc1O`, the inhibition was found to be 105%.

Consider `Nc1ncnc2c1c(-c1ccc(Oc3ccccc3)cc1)cn2C1CCCC1`, for which the inhibition came to 114%.

As to `Cc1ccc(CSc2nccc(-c3c(C)nc4ccccn34)n2)cc1`, the inhibition was 101%.

In the case of `c1ccc2c(-c3ccc4nncn4c3)cncc2c1`, the inhibition is 92.3%.

With `Cc1cccc(CS(=O)(=O)c2ncc(Cl)c(C(=O)NCc3ccccc3)n2)c1`, the inhibition is 92.1%.

Consider `Cc1ccc(-c2onc3ccc(C(=O)/C=C/N(C)C)cc23)cc1`, for which the inhibition is 101%.

For the compound `O=C(COC(=O)c1ccccc1C(=O)c1ccc(Cl)c([N+](=O)[O-])c1)NC1CCCCCC1`, the inhibition was 110%.

Take `Cn1ncc2c(O/N=C(\N)c3ccc(C(C)(C)C)cc3)ncnc21`: the inhibition stood at 101%.

`Cc1nn(-c2ccccn2)c2c1-c1nc(N)ncc1CC2`: the inhibition is 98.6%.

With `COc1cccc(C(=O)N2C(C(C)C)COc3cc(Br)ccc3S2(=O)=O)c1` (stereo not given), the inhibition turned out to be 118%.

In the case of `Cc1cc(C)cc(NS(=O)(=O)c2ccc(-c3cnc(C4CC4)o3)cc2)c1`, the inhibition was found to be 110%.

As for `Cc1nn(-c2nccs2)c2c1C(=O)CC(C)(C)C2Br` (stereo not given), the inhibition amounted to 108%.

On to `COc1cccc(-c2ccc3ncnc(NCc4cccs4)c3c2)c1`, for which the inhibition was 117%.

Regarding `C=CCN1c2ccccc2Sc2cnccc21`, the inhibition was 105%.

On to `Cc1nc([N+](=O)[O-])c(Sc2nc3ccc([N+](=O)[O-])cc3[nH]2)n1Cc1ccccc1`, for which the inhibition came out at 101%.

Consider `CC(=O)c1ccc(-c2cnc3c(NC=O)cc(-c4ccc(C(=O)NC5CC5)cc4)cn23)cc1`, for which the inhibition worked out at 99.5%.

On to `COc1cccc2c(SCC(=O)N/N=C/c3ccccc3)cc(C)nc12`, for which the inhibition is 104%.

`Fc1ccc(-n2cc(-c3ccccc3)c3c(N4CCOCC4)ncnc32)cc1`: the inhibition worked out at 110%.

Assay in the next assay: as above
Particulars: CF bronchial epithelial cells, PAF-induced NFkB reporter inhibition, with PAF, run 2; at 79 µM (top of the series) unless noted.
Consider `CCOC(=O)C1=C(CC)Nc2ccccc2N=C1NC(=O)Nc1ccc(Cl)c(Cl)c1`, for which the inhibition came to 103%.

For the compound `CCN1CCN(Cc2ccc(NC(=O)c3ccc(C)c(NC(=O)c4cc(-c5ccc(Br)cc5)n[nH]4)c3)cc2C(F)(F)F)CC1`, the inhibition worked out at 112%.

With `C=C1C(=O)[C@]23C[C@H]1CC[C@H]2[C@]1(C)[C@@H](OC(C)=O)CC[C@@](C)(C(=O)O)[C@H]1C[C@@H]3O`, the inhibition was found to be 94%.

As for `COc1ccc(-c2cc(-c3nc4ccccn4c3NCc3ccccc3)ccc2OC)cc1`, the inhibition came out at 96.6%.

For the compound `CCOC(=O)C1=C(C)Nc2ccccc2N=C1NC(=O)c1oc2ccccc2c1COC`, the inhibition is 101%.

Consider `CC(=C/c1ccccc1)/C=N/n1c(-c2ccncc2)n[nH]c1=S`, for which the inhibition amounted to 103%.

Regarding `C[C@@H]1CN([C@H](C)CO)C(=O)c2cc(NC(=O)Nc3ccc(C(F)(F)F)cc3)ccc2O[C@H]1CN(C)S(=O)(=O)c1ccccc1`, the inhibition turned out to be 110%.

For `COc1ccc2ncn(-c3ccccc3)c2c1`, the inhibition was found to be 101%.

For `N=C1N(c2ccccc2)C(=S)C(=Nc2ccccc2)N1c1ccccc1`, the inhibition worked out at 103%.

In the case of `COc1ccc(-c2cn[nH]c2-c2ccc(OCc3ccccc3)cc2O)cc1`, the inhibition stood at 114%.

Regarding `O=C1Cc2c([nH]c3ccc(Br)cc23)-c2ccccc2N1`, the inhibition was determined as 80.1%.

As to `O=c1cc(-c2ccccc2Cl)oc2c([N+](=O)[O-])c(O)cc(O)c12`, the inhibition came to 109%.

Regarding `O=C(NNc1ccccc1Br)C(O)(c1cccc(C(F)(F)F)c1)c1cccc(C(F)(F)F)c1`, the inhibition is 104%.

Consider `COc1ccc(-n2c(C)cc3cc(OC(C)=O)ccc32)cc1`, for which the inhibition came to 70.9%.

As for `Cc1cccc(N(Cc2cc(=O)[nH]c3ccccc23)C(=O)CCl)c1`, the inhibition turned out to be 90.7%.

Take `Cc1ccc(NS(=O)(=O)c2ccc(-c3cnc(C4CC4)o3)cc2)c(C)c1`: the inhibition amounted to 111%.

On to `O=C(Nc1cccc(Cl)c1)Nc1cc(S(=O)(=O)N2CCCCC2)ccc1Cl`, for which the inhibition stood at 97.2%.

For `COc1ccc(-c2csc(/C(C#N)=C\c3ccc(O)c([N+](=O)[O-])c3)n2)cc1OC`, the inhibition came to 102%.

For the compound `COc1ccc(OC)c(N(CCN2C(=O)c3ccccc3C2=O)C(=O)CCl)c1`, the inhibition was determined as 101%.

Take `Cc1cccc(NC(=O)c2nc[nH]c2C(=O)NCCCNC(=O)c2[nH]cnc2C(=O)Nc2cccc(C)c2)c1`: the inhibition was determined as 75.5%.

Regarding `COc1cc2c(Cc3ccccc3)cncc2cc1O`, the inhibition was found to be 96.3%.

Turning to `Cc1cc(C)c(O)c(CN(C)Cc2cc(Cl)cc(Cl)c2O)c1`, the inhibition was found to be 101%.

Take `O=C(c1ccc(O)c(Br)c1)c1cc(Br)ccc1O`: the inhibition was found to be 109%.

`Nc1ncnc2c1c(-c1ccc(Oc3ccccc3)cc1)cn2C1CCCC1`: the inhibition was 94.1%.

Regarding `Cc1ccc(CSc2nccc(-c3c(C)nc4ccccn34)n2)cc1`, the inhibition worked out at 102%.

As for `c1ccc2c(-c3ccc4nncn4c3)cncc2c1`, the inhibition is 79%.

Consider `Cc1cccc(CS(=O)(=O)c2ncc(Cl)c(C(=O)NCc3ccccc3)n2)c1`, for which the inhibition was 88.2%.

Turning to `Cc1ccc(-c2onc3ccc(C(=O)/C=C/N(C)C)cc23)cc1`, the inhibition was 113%.

With `O=C(COC(=O)c1ccccc1C(=O)c1ccc(Cl)c([N+](=O)[O-])c1)NC1CCCCCC1`, the inhibition was 99.7%.

`Cn1ncc2c(O/N=C(\N)c3ccc(C(C)(C)C)cc3)ncnc21`: the inhibition turned out to be 112%.

Turning to `Cc1nn(-c2ccccn2)c2c1-c1nc(N)ncc1CC2`, the inhibition worked out at 102%.

Regarding `COc1cccc(C(=O)N2C(C(C)C)COc3cc(Br)ccc3S2(=O)=O)c1` (stereo not given), the inhibition is 101%.

As for `Cc1cc(C)cc(NS(=O)(=O)c2ccc(-c3cnc(C4CC4)o3)cc2)c1`, the inhibition amounted to 106%.

Regarding `Cc1nn(-c2nccs2)c2c1C(=O)CC(C)(C)C2Br` (stereo not given), the inhibition came to 115%.

Take `COc1cccc(-c2ccc3ncnc(NCc4cccs4)c3c2)c1`: the inhibition came to 99.9%.

Take `C=CCN1c2ccccc2Sc2cnccc21`: the inhibition amounted to 116%.

Regarding `Cc1nc([N+](=O)[O-])c(Sc2nc3ccc([N+](=O)[O-])cc3[nH]2)n1Cc1ccccc1`, the inhibition turned out to be 112%.

For `CC(=O)c1ccc(-c2cnc3c(NC=O)cc(-c4ccc(C(=O)NC5CC5)cc4)cn23)cc1`, the inhibition was determined as 104%.

As to `COc1cccc2c(SCC(=O)N/N=C/c3ccccc3)cc(C)nc12`, the inhibition was 106%.

Consider `Fc1ccc(-n2cc(-c3ccccc3)c3c(N4CCOCC4)ncnc32)cc1`, for which the inhibition amounted to 102%.

By inhibition is commonly meant the relative decrease from the control value, in per cent.
